High-throughput results (PubChem BioAssay)
Abeta yeast res – restores growth of yeast expressing A-beta42 peptide | yeast expressing A-beta42, growth rescue, OD600, 48 h; response scale: 0% DMSO, 100% iron-clioquinol control | Potency, µM (doses to about 46.1 µM), actives largely listed as activators | actives 0.063% (n = 410,000) | AID 1347071; also: nearly all actives have a fitted effect of over 55% in size
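Yeast growth medium received pinned compounds, then yeast cells expressing toxic A-beta were added; plates incubated at 30 C for 48 hr. Growth read as absorbance at 600 nm, normalized to DMSO and equimolar FeCl3 plus clioquinol controls.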
FUS yeast rescue – suppressors of FUS proteinopathy in yeast. S. cerevisiae FUS-expressing, growth rescue, OD600, 24 h. Potency, µM (highest dose often 76.6 µM), hits mostly activators. actives 0.24% (n = 390,000);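 also: plate controls were DMSO vehicle for no effect and reference control for full effect; nearly all actives have a fitted effect of over 55% in size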
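Absorbance at 600 nm, taken 24hr after compound addition, measured rescue of FUS-yeast growth at 30C. Induction used 2% galactose with seeding at OD 0.005. Controls: CP55940 from 92uM final, DMSO only.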
Mm-Cpn inhibitor – M. maripaludis TRiC chaperonin inhibition. purified Mm-Cpn ATPase, ADP Transcreener TR-FRET. Potency, µM (doses to about 76.9 µM), without a hit: top-dose activity, negative = inhibition, hits mostly inhibitors. actives 0.031% (n = 330,000); also: % is scaled to controls: 0 for no effect and ±100 for the full control effect; nearly all actives have a fitted effect of over 80% in size
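Purified archaeal Mm-CPN (25nM final) preincubated 10 min at 37degC with compound, then 10uM ATP for 30 min at 37degC; ADP measured by HTRF Transcreener TR-FRET; buffer 30 mM TRIS pH 7.4, 100mM KCl, 5mM MgCl2, 1mM DTT.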
TDP43 rescue – TDP-43 toxicity inhibition in yeast; TDP-43 expressing yeast growth rescue, BacTiter-Glo, 24 h; Potency, µM (highest dose often 46.1 µM), for the others: at the top dose growth rescue (activation), usual class: activators; actives 1.8% (n = 410,000); also: % of control where 0% means no effect; nearly all actives have a fitted effect of over 50% in size
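Luminescence from BacTiter-Glo reports growth of TDP-43-expressing yeast after 24 hr at 30 deg C with compound. Cells were raffinose-pregrown to mid-log, then seeded in galactose medium at OD600=0.02.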
aSyn rescue – rescues yeast growth from alpha-synuclein toxicity | Potency, µM (top dose mostly 46.1 µM), for the others: top-dose growth rescue (activation), most hits filed as activators | AID 652106 | Yeast expressing alpha-synuclein, growth rescue, BacTiter-Glo, 24 h | actives 0.14% (n = 370,000); also: % of control where 0% means no effect; nearly all actives have a fitted effect of over 65% in size
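Readout is rescue of growth in alpha-synuclein-expressing yeast, so inhibitors of toxicity appear as activators. Growth after 24 hr at 30 deg C in galactose medium is quantified by luminescence.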
ClpP mod – qHTS Assay for Activators of ClpP | purified B. subtilis ClpP, FRET peptide cleavage, 20 min | Potency, µM (doses to about 57.5 µM), for inactives: top-dose activity change, negative = active | actives 1.9% (n = 340,000); active = well fitted falling curve with a large enough effect; inconclusive = small, poorly fitted or top-dose-only effect; inactive = no such curve, though single readings can be large or run the other way; also: the source files actives as falling curves though it sought activators and does not explain the sign; nearly all actives have a fitted effect of over 65% in size
Target sequence (P80244 whole entry, looked up): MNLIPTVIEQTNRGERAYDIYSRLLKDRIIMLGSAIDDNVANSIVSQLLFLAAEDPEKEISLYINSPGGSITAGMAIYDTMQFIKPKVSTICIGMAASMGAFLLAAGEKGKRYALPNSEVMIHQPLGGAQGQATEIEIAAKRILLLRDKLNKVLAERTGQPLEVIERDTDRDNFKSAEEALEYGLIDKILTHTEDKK
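Buffer: 100 mM Tris/HCl pH8, 100 mM KCl, 0.05% low protease BSA, 2.5% glycerol, 0.01% Tween-20. ClpP 10 microg/mL final; 20 min RT; delta FRET normalized to ADEP and DMSO controls.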
Active calls of the source: *. An excerpt weighted towards active compounds, which were near 3.6% of everything screened. Unless noted, calls follow the shape of the dose curve; as a rule, active = well fitted curve in the direction sought with a large enough effect; inconclusive = small, poorly fitted or top-dose-only effect, or another doubt; inactive = no such curve, though single readings can be large; an effect the other way counts as inactive or inconclusive. Potency is read from the fitted curve at half-maximal effect.

O=S(=O)(NCCc1csc2nc(-c3ccccc3)nn12)c1cc(F)ccc1F was read as Abeta yeast res inconclusive, FUS yeast rescue inactive, TDP43 rescue 22.4µM* and ClpP mod 3.0%.
Screening CCc1ccc(S(=O)(=O)NCCc2csc(-c3ccccc3)n2)s1 returned Abeta yeast res inactive, FUS yeast rescue inactive, Mm-Cpn inhibitor -10.6%, TDP43 rescue 14.1µM*, aSyn rescue inconclusive and ClpP mod -0.5%.
For Cc1cc(N2CCC(C(=O)NCCC(C)C)CC2)n2nc(C)c(-c3ccc(Cl)cc3)c2n1 the results were Abeta yeast res inactive, FUS yeast rescue inactive, TDP43 rescue 12.6% and ClpP mod 4.4%.
Screening Cn1c(SCC(=O)Nc2ccc(C(=O)O)cc2)nc2scc(-c3ccccc3Cl)c2c1=O returned Abeta yeast res inactive, FUS yeast rescue 35.5µM*, Mm-Cpn inhibitor 0.8% and TDP43 rescue -1.3%.
`COc1cccc(CNC(=O)c2cccc(NC(=O)c3nsc4ccccc34)c2)c1` gave Abeta yeast res inactive, FUS yeast rescue inactive, TDP43 rescue 35.5µM* and ClpP mod -26.6%.
COc1ccccc1Nc1nc2cc(C)ccc2cc1C#N was read as Abeta yeast res inactive, FUS yeast rescue inactive, Mm-Cpn inhibitor 1.2%, TDP43 rescue 10.4% and aSyn rescue -7.5%.
For CC(C)CCSc1nc(N)c(C#N)cc1C#N the results were Abeta yeast res inactive, FUS yeast rescue inactive, Mm-Cpn inhibitor inconclusive, TDP43 rescue 20.1%, aSyn rescue -2.3% and ClpP mod 31.6µM*.
COC(=O)c1c(SC)nc2ccccc2c1OCc1cccc(C)c1 was read as Abeta yeast res inactive, FUS yeast rescue inactive, TDP43 rescue 14.4% and ClpP mod -4.5%.
Screening O=C(CCOc1ccccc1)N(Cc1cccnc1)c1nc2ccc(F)cc2s1 returned Abeta yeast res inactive, FUS yeast rescue inactive, TDP43 rescue 21.0% and ClpP mod -3.1%.
Screening COc1ccc(OC)c(NC(=O)c2cc(S(=O)(=O)NCCc3ccc(Cl)cc3)ccc2F)c1 returned Abeta yeast res inactive, FUS yeast rescue inactive, TDP43 rescue 7.0% and ClpP mod -22.4%.
For COc1cc(C2Nc3ccccc3-c3cc(C)nn32)ccc1O (stereo not given) the results were Abeta yeast res inactive, FUS yeast rescue inactive, TDP43 rescue 15.1% and ClpP mod 31.6µM*.
Screening Cc1ccc2c(c1)ncc[n+]2CC(=O)c1ccc(Cl)cc1Cl returned aSyn rescue inconclusive and ClpP mod -8.2%.
For COc1cc(C(=O)Nc2ccc(-c3nc4cc(C)c(C)cc4o3)cc2)cc(OC)c1OC the results were Abeta yeast res inactive, FUS yeast rescue inactive, TDP43 rescue inconclusive and ClpP mod inconclusive.
For Cc1nc(-c2ccc(Cl)cc2)sc1C1(C)CC(c2ccccc2Br)=NO1 (stereo not given) the results were Abeta yeast res inactive, FUS yeast rescue inactive, TDP43 rescue -2.3%, aSyn rescue 2.5% and ClpP mod 25.1µM*.
For Nc1c(C(=O)NCc2ccco2)nnn1CC(=O)Nc1ccccc1 the results were Abeta yeast res inactive, FUS yeast rescue 39.8µM*, Mm-Cpn inhibitor 1.6%, TDP43 rescue -2.9%, aSyn rescue -6.7% and ClpP mod 0.3%.
COc1ccc(N2CCN(c3ncnc4onc(C)c34)CC2)cc1 was read as Abeta yeast res inactive, FUS yeast rescue inactive, TDP43 rescue 0.0% and ClpP mod 1.0%.
Cc1ccc(NC(=O)CN2C(=O)CCSc3ccccc32)cc1C was read as FUS yeast rescue inactive.
Cc1cc(/C=N\NC(=O)COc2cccc3cccnc23)c(C)n1-c1ccccc1 was read as Abeta yeast res inactive, FUS yeast rescue inactive, Mm-Cpn inhibitor -3.5%, TDP43 rescue 6.6%, aSyn rescue -0.4% and ClpP mod -2.6%.
`CCCCOc1ccc(C(=O)Nc2nnc3n2CCS3)cc1` gave Abeta yeast res inactive, FUS yeast rescue inactive, TDP43 rescue 24.2%, aSyn rescue 5.4% and ClpP mod -2.8%.
`OC(Cc1ccc2ccccc2n1)c1ccccc1` (stereo not given) gave aSyn rescue -7.4% and ClpP mod -0.8%.
Screening O=C(N/N=C/c1ccccn1)c1sc2ccccc2c1Cl returned Abeta yeast res inconclusive, FUS yeast rescue inactive, Mm-Cpn inhibitor 0.9%, TDP43 rescue inconclusive, aSyn rescue 3.16µM* and ClpP mod -3.1%.
Cc1ccnc(NS(=O)(=O)c2ccc(NC(=O)Cc3cccs3)cc2)n1 was read as Abeta yeast res inactive, FUS yeast rescue inconclusive, Mm-Cpn inhibitor -0.4%, TDP43 rescue 13.5%, aSyn rescue 3.6% and ClpP mod -0.9%.
For CC(O)(c1cccc(F)c1)c1nc(-c2cccc(C#N)c2)cs1 (stereo not given) the results were Abeta yeast res inactive, FUS yeast rescue inactive, TDP43 rescue 35.5µM*, aSyn rescue 10.0% and ClpP mod -0.2%.
Screening c1ccc2c(c1)OCC(CNc1ncnc3sccc13)O2 (stereo not given) returned Abeta yeast res inactive, FUS yeast rescue inactive, Mm-Cpn inhibitor -0.1%, TDP43 rescue 20µM*, aSyn rescue 11.9% and ClpP mod -1.2%.
`Cc1ccc(C)c(N2CCN(C(=O)c3ccc4nc(N5CCOCC5)sc4c3)CC2)c1` gave Abeta yeast res inactive, FUS yeast rescue inconclusive, Mm-Cpn inhibitor -1.2%, TDP43 rescue 12.6µM*, aSyn rescue 3.8% and ClpP mod -4.0%.
For Cc1ccc(C)c(N2CCN(C(=O)Cn3c(-c4cccs4)cc4ccccc43)CC2)c1 the results were Abeta yeast res inactive, FUS yeast rescue inactive, TDP43 rescue 13.6% and ClpP mod 15.8µM*.
COc1cccc(NC(=O)CSc2nc(-c3ccccc3Cl)nc3c2Cc2c(CO)cnc(C)c2O3)c1 was read as Abeta yeast res inactive, FUS yeast rescue inactive, TDP43 rescue -14.2% and ClpP mod 0.2%.
COCCNc1nc(Oc2cccc3ccccc23)c2sccc2n1 was read as Abeta yeast res inactive, FUS yeast rescue inactive, TDP43 rescue 15.8µM*, aSyn rescue 17.9% and ClpP mod inconclusive.
